Source: PubChem (National Center for Advancing Translational Sciences (NCATS))
TDP1 cell noCPT: qHTS for Inhibitors of human tyrosyl-DNA phosphodiesterase 1 (TDP1): qHTS in cells in absence of CPT | Potency, µM (series often up to 46.2 µM), inactives show at the highest dose activity change, negative = growth inhibition, hits mostly inhibitors | 420,000 tested, 15% active | DT40 Tdp1-/- hTDP1 cells, no CPT, ATP luminescence, 48 h | AID 686978, 2013; also: potency is read from the fitted curve at half-maximal effect; nearly all actives have a fitted effect of over 55% in size
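A cellular qHTS used chicken DT40 cells lacking endogenous Tdp1 but carrying stably transfected human TDP1. Compounds were applied without camptothecin, and cell growth kinetics were judged by ATP-dependent luminescence after ≥48 hr.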
TDP1 cell CPT: DT40-hTDP1 cell growth loss with CPT | chicken DT40 Tdp1-/-;hTDP1 cells + 20 nM CPT, ATP luminescence, 48 h | Potency, µM (top dose mostly 46.2 µM), for the others: at the highest dose activity change, negative = growth inhibition, actives largely listed as inhibitors | 420,000 tested, 12% active | AID 686979; also: potency is read from the fitted curve at half-maximal effect; nearly all actives have a fitted effect of over 55% in size
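Cell growth measured by CellTiter-Glo luminescence after a minimum 48 h, 37 C compound exposure with 20 nM CPT in Tdp1-knockout DT40 cells stably expressing hTDP1, seeded 400/well; qHTS titration format.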
IL-1B inflam inh: inhibitors of inflammasome signaling (IL-1 beta secretion); 360,000 tested, 4.7% active; THP-1 LPS/ATP IL-1B secretion, AlphaLISA, 16 h; stronger effect = lower value; AID 743279; activity change, % at 57.5 µM; in the data active = activity change below about -50%; inconclusive = mostly about -30% to -49%
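Secreted IL-1B measured by AlphaLISA bead assay after 16 h compound exposure of THP-1 cells; compounds (final up to 57.5 uM) added 1 h before LPS (250 ng/mL) and ATP (1.25 mM) stimulation; lower signal means less secretion.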
HT1080 IDH1KD tx: HT-1080 IDH1 knockdown cell toxicity (counter line). HT-1080 IDH1 knockdown viability, ATP luminescence, 48 h. Potency, µM (highest dose often 46.1 µM), for the others: top-dose activity, negative = toxicity, usual class: cytotoxic. 360,000 tested, 2% active. AID 686971;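 also: potency is read from the fitted curve at half-maximal effect; 0% = DMSO wells and -100% = cell-free medium wells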
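IDH1KD HT-1080 cells, 750/well, RPMI + 5% FBS; compound pinned after 2 h settling; 48 h, 37 °C; CellTiter-Glo luminescence; % activity normalised to DMSO and no-cell wells; curves fitted, classed by r2 and efficacy.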
HT1080NT lethal: kills 2HG-producing HT-1080-NT fibrosarcoma cells; HT-1080-NT fibrosarcoma viability, CellTiter-Glo ATP luminescence, 48 h; Potency, µM (doses to about 46.1 µM), for inactives: top-dose activity, negative = less viability, hits mostly cytotoxic; 360,000 tested, 1.6% active;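 also: NT is the 2HG producing partner of a matched IDH1 knockdown line; potency is read from the fitted curve at half-maximal effect; 0% = DMSO-treated cells and -100% = media-only wells without cells; nearly all actives have a fitted effect of over 55% in size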
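HT-1080-NT; 750 cells/well; 5% FBS RPMI; 48 h compound, 37 degrees C; CellTiter-Glo luminescence; curve fitting and curve-class assignment.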
An asterisk follows results filed as active; ? = inconclusive; · = no result shown; [ ] = remark or other dose. Sampled rows, rich in hits. Any-hit rate of the full collection: about 19%. Unless noted, calls follow the shape of the dose curve; as a rule, active = well fitted curve in the direction sought with a large enough effect; inconclusive = small, poorly fitted or top-dose-only effect, or another doubt; inactive = no such curve, though single readings can be large; an effect the other way counts as inactive or inconclusive. Unless noted, % is scaled to controls: 0 for no effect and ±100 for the full control effect.

SMILES	TDP1 cell noCPT	TDP1 cell CPT	IL-1B inflam inh	HT1080 IDH1KD tx	HT1080NT lethal
O=C(N/N=C\c1cc([N+](=O)[O-])ccc1N1CCCC1)c1ccccn1	-21%	?	-17	6%	3%
N#CC1(NC(=O)Cn2ncc(Cl)c(Cl)c2=O)CCCCC1	7.3µM*	13µM*	-103*	9.2µM*	5.8µM*
Cc1ccc2c(=O)n3c(nc2c1)C(Cc1ccc(O)cc1)NC(=O)c1cc2ccccc2cc1-3 (stereo not drawn)	18µM*	?	-3	6.5µM*	5.2µM*
Cc1ccc2[nH]c3c(N4CCOCC4)ncnc3c2c1	?	?	-20	?	-29%
COc1ccccc1N1CCN(C(=O)/C=C/c2ccccc2)CC1	16µM*	?	4	0%	-2%
CN(Cc1ccccc1)S(=O)(=O)c1ccc(Cl)c(C(=O)NCCCN2CCOCC2)c1	?	-9%	22	8%	3%
O=C(NCCNC(=O)c1ccccn1)c1ccc(-c2ccccc2)cc1	21µM*	-8%	-1	-9%	-17%
CC(C)CNC(=S)NNC(=O)c1csc2c1CCC(C)C2 (stereo not drawn)	21µM*	?	?	?	?
Cc1ccc2nc(NC(=O)c3cccc(-c4cc5ccccc5oc4=O)c3)sc2c1	23µM*	15µM*	31	?	?
CC(NC(=O)c1cccc(S(=O)(=O)N2CCN(C)CC2)c1)C1CC2CCC1C2 (stereo not drawn)	?	-13%	-7	-3%	-9%
Cc1onc(-c2ccccc2)c1C(=O)N1CCN(c2ncccc2C(F)(F)F)CC1	?	23µM*	-8	12%	12%
CC1(C(=O)NS(=O)(=O)C2CC2)CCCN(C(=O)c2cc3ccccc3s2)C1 (stereo not drawn)	0.82µM*	0.65µM*	14	9%	13%
Cc1cccc(C(=O)NNC(=O)CCCCC(=O)NNC(=O)c2cccc(C)c2)c1	-14%	0%	-4	18%	19%
Cc1cc(C)c(NC(=O)C2CCCO2)c(C)c1NC(=O)C1CCCO1 (stereo not drawn)	-3%	2%	6	13%	10%
CCN(C(=O)CSc1nnc(-c2ccco2)n1C)c1c(N)n(Cc2ccccc2)c(=O)[nH]c1=O	-5%	-25%	-2	17%	6%
Nc1cccc2c1C(=O)N(C(=O)/C=C/c1cccc(Br)c1)C2=O	23µM*	10µM*	-75*	?	?
Cc1cccnc1NC(=S)NC(=O)c1oc2ccccc2c1C	-22%	-3%	40	-8%	-14%
COc1ccc(S(=O)(=O)N(C)CC(=O)Nc2cccc(C(C)=O)c2)cc1Cl	13µM*	13µM*	6	-3%	7%
Cc1nn2c(N3CCCC3)c3c(nc2c1-c1ccccc1)CCC3	?	?	16	-2%	5%
COC(=O)CCCC[C@@H]1SC[C@@H]2NC(=O)N[C@@H]21	-7%	2%	·	·	·
Cc1cc(-n2c(C)cc(C(=O)CSc3ncnc4ccccc34)c2C)no1	1.2µM*	1.8µM*	-13	?	-27%
O=C(Nc1ccc(NC(=O)c2cccc([N+](=O)[O-])c2)cc1)c1cccc([N+](=O)[O-])c1	-37%	-1%	-4	-3%	-5%
Cc1cccc(/C=C2\CCC(=C3SCCCS3)C2=O)c1	15µM*	?	-3	-2%	-2%
COc1ccc(/C=C/C(=O)c2ccccc2)cc1Cn1nnc2ccccc21	23µM*	?	-99*	?	?
CCC(C)(C)NC(=O)C(c1ccc(OC)cc1)N(C(=O)CCC(=O)Nc1cc(C)on1)c1ccc(F)cc1 (stereo not drawn)	?	-20%	-11	-7%	?
SMILES	TDP1 cell noCPT	TDP1 cell CPT	IL-1B inflam inh	HT1080 IDH1KD tx	HT1080NT lethal
C=CCN(CC=C)C(=S)NC(=O)/C=C/c1ccc(OC)cc1	-28%	-7%	16	12%	10%
O=C(CSc1nnnn1-c1ccc(Cl)c(C(=O)O)c1)NC(c1ccccc1)c1ccccc1	-13%	-2%	2	19%	16%
COc1ccc(-c2cc(C(=O)Nc3c(C)nn(Cc4ccccc4Cl)c3C)no2)cc1	-22%	-25%	-11	-21%	2%[9.24 µM]
COc1ccccc1N1CCN(C(=O)C(NS(=O)(=O)c2cccs2)c2ccccc2)CC1 (stereo not drawn)	?	?	0	6%	12%
Cc1ccc(C)c(N2CCN(C(=O)CN3C(=O)CSc4c3c(C)nn4-c3ccccc3)CC2)c1	26µM*	18µM*	·	·	·
O=C(c1ccc(CN2CCOCC2)cc1)N1CCN(c2ccccc2)CC1	-9%	-16%	-4	-2%	16%
O=C(Nc1nccs1)c1cc2sccc2n1Cc1ccc(Cl)cc1	-24%	-26%	13	2%	0%
C=CCn1c(SCC(=O)NCCCC)nc2scc(-c3ccco3)c2c1=O	?	?	-68*	-12%	-14%
CC1CC2=C(NC(=S)NC2c2ccc(F)cc2)/C(=C/c2ccc(F)cc2)C1 (stereo not drawn)	?	?	-20	?	10µM*
CC(C)C[C@H]1CNC(=S)N1C[C@H]1CCCN1C[C@H](Cc1ccccc1)N1C[C@H](Cc2ccc(O)cc2)N(CC2CCCCCC2)C1=S	13µM*	15µM*	-12	15µM*	21µM*
Cc1cc(C)nc(Nc2n[nH]c(COc3ccc4ccccc4c3)n2)n1	-19%	-11%	19	2%	0%
O=c1c(Cl)c(N2CCN(c3ccccc3)CC2)cnn1C12CC3CC(CC(C3)C1)C2	23µM*	26µM*	6	?	?
CC(C)C1C(C#N)=C(N)Oc2n[nH]c(-c3ccc4ccccc4c3)c21 (stereo not drawn)	10µM*	?	5	?	?
Cc1ccc2c(CNCc3cccs3)c(C(=O)O)n(Cc3ccc(F)cc3)c2c1	5.2µM*	6.5µM*	·	·	·
CCOC(=O)Cn1cc(Cl)c(=O)c(Cl)c1	-4%	2%	21	?	15%
CCNc1nc(SC(C)C(=O)Nc2ccccc2)nc(N(C)C)n1 (stereo not drawn)	?	?	-16	-6%	-24%
Cc1ccc(CNS(=O)(=O)c2cn(C)c(=O)n(C)c2=O)cc1	-1%	17%	-13	3%	7%
CCOc1ccc(CC(=N)C2=C(O)CC(C)(C)CC2=O)cc1OCC	-19%	23%	30	10%	11%
COc1cc(NC(=O)c2nn(-c3ccc(F)cc3)c(=O)n(C)c2=O)cc(OC)c1OC	10µM*	15µM*	·	·	·
CC(C)(C)c1ccc(NS(=O)(=O)c2ccc(N)cc2)cc1	?	2%	-29	-4%	1%
Cc1ccc(-c2cc(-c3ccccc3O)nc(N/N=C/c3cccnc3)n2)cc1	12µM*	16µM*	6	-3%	?
CCCNC(=O)c1cc(S(=O)(=O)N2CCCCC2)c[nH]1	-13%	1%	6	10%	-11%
